According to PubChem BioAssay (NCATS):
Records with an inconclusive call do not appear. The source made the active and inactive calls. Unless noted, calls follow the shape of the dose curve; as a rule, active = well fitted curve in the direction sought with a large enough effect; inconclusive = small, poorly fitted or top-dose-only effect, or another doubt; inactive = no such curve, though single readings can be large; an effect the other way counts as inactive or inconclusive.

Legend:
[1] = biological target: Ubiquitin carboxyl-terminal hydrolase 2 (Homo sapiens) (UniProt O75604); experiment: qHTS Validation Assay for Inhibitors of Ubiquitin-specific Protease USP2a Using CHOP2 as the Reporter (AID 463106)
Chain of Ubiquitin carboxyl-terminal hydrolase 2 (Homo sapiens) (O75604 whole entry, looked up): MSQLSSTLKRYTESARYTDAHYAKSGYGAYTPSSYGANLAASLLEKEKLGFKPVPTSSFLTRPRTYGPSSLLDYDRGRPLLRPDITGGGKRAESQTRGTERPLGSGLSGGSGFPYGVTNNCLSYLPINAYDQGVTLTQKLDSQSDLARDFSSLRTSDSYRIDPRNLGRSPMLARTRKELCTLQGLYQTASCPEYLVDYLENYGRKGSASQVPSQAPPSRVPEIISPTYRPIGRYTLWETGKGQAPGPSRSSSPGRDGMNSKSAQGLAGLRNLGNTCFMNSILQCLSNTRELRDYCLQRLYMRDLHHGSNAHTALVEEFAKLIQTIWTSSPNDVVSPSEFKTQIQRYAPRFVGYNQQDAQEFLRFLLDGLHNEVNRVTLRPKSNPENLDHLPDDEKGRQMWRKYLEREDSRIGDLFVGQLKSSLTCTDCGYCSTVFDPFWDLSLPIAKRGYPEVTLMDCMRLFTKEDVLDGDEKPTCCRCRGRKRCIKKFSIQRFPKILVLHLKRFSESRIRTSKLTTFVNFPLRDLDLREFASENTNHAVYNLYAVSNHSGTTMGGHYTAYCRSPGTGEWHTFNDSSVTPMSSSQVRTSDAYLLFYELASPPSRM
In short: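 Readout was coupled fluorescence (Ex 485/Em 531 nm), read 60 min after adding 25 nM final Ub-CHOP2 and 25 nM reporter substrate. Beforehand, 10 nM final USP2 core had 30 min at RT with compound in pH 8.0 buffer. Curves were fitted after normalization to NEM and flagged for artifacts using time-zero reads.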

[2] = biological target: DNA polymerase III PolC-type (Bacillus subtilis (strain 168)) (UniProt P13267); experiment: qHTS Validation Assay for the Inhibitors of DNA Replication in Gram-Positive Bacteria (AID 485295);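 also: reconstituted holoenzyme with PolC plus beta clamp SSB and primase; PicoGreen fluorescence of double-stranded DNA made on primed circular M13 template; series mostly up to about 57 µM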
In short: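 First, compound is mixed with the reconstituted replication complex and held at room temperature. Next, circular single-stranded M13Gori with nucleotides starts synthesis. Finally, PicoGreen in EDTA halts the reaction and stains double-stranded product for fluorescence reading.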

[3] = biological target: Tumor susceptibility gene 101 protein (Homo sapiens) (UniProt Q99816); experiment: qHTS Validation Assay for Iinhibitors of HIV-1 Budding by Blocking the Interaction of PTAP/TSG101 (AID 485342; calls by dose curve)
Chain of Tumor susceptibility gene 101 protein (Homo sapiens) (Q99816 whole entry, looked up, the tested form may be a part): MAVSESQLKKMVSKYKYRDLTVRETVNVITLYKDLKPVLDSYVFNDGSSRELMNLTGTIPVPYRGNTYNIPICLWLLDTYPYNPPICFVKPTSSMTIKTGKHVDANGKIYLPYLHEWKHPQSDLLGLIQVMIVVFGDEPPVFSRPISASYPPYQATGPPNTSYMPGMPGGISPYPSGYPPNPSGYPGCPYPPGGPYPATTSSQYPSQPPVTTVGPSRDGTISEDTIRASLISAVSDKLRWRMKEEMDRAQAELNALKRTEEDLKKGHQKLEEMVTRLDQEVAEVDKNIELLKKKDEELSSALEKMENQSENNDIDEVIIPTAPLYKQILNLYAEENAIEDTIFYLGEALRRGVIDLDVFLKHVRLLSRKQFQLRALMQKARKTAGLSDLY
In short: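 Binding of a FITC-tagged PTAP-motif peptide (50 nM) to the Tsg101 binding domain (10 uM) is monitored by fluorescence polarization. Compounds are pin-delivered before peptide addition, and incubation runs 20 min at room temperature.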

[4] = qHTS Validation Assay to Find Inhibitors of Chronic Active B-Cell Receptor Signaling (AID 485345; active = well fitted curve in the direction sought with a large enough effect in the main read-out, with a control signal flat, not every such curve was filed as active)
In short: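 Read-out: ratio of filter-corrected green (IkappaBalpha fusion) to red (native) luciferase signal in doxycycline-induced TMD8 cells after 4 h at 37C. Titration spanned 46 uM–3 nM; Data were normalised to basal cells and 10 uM MG-132 wells.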

[5] = biological target: Beta-2 adrenergic receptor (Homo sapiens) (UniProt P07550); experiment: qHTS validation assay of beta-arrestin-biased ligands of beta2-adrenergic receptor (AID 485366)
Chain of Beta-2 adrenergic receptor (Homo sapiens) (P07550 whole entry, looked up): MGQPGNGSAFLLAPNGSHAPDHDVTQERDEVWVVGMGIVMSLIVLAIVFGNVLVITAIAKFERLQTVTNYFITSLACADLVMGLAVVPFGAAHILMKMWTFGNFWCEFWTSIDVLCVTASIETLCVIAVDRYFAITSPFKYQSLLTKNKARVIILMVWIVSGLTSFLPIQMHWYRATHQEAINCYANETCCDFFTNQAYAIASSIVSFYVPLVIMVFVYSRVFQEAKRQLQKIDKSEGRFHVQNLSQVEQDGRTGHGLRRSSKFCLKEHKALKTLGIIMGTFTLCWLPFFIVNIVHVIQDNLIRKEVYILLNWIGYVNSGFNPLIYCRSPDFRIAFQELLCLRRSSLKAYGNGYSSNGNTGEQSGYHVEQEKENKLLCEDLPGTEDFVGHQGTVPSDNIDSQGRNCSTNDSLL
In short: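 Screening used a titration range of up to 46 microM in a beta-arrestin recruitment Tango luciferase assay. Cells in 1% FBS medium were treated 18 hr at 37 degrees C, and luminescence was normalized to %Activity.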

[6] = biological target: Thioredoxin reductase 1, cytoplasmic (Rattus norvegicus) (UniProt O89049); experiment: qHTS Assay for Substrates of Mammalian Selenoprotein Thioredoxin Reductase 1 (TrxR1) (AID 488772);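 also: series mostly up to about 57 µM; a drop in NADPH fluorescence below the no-compound background marks a TrxR1 substrate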
Chain of Thioredoxin reductase 1, cytoplasmic (Rattus norvegicus) (O89049 whole entry, looked up): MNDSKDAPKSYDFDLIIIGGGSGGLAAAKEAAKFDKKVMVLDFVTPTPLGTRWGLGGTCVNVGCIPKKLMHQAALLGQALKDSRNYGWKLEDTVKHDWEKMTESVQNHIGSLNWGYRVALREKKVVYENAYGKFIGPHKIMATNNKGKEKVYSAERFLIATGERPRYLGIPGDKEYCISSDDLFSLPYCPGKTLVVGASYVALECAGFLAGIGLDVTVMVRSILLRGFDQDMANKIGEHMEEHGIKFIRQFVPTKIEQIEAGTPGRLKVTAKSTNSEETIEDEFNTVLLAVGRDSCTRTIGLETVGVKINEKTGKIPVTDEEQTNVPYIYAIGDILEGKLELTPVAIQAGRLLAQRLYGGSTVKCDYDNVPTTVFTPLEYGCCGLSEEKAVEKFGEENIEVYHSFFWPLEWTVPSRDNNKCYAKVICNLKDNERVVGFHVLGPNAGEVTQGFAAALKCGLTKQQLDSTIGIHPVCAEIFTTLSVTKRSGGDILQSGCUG
In short: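 In this dual-purpose format, potential substrates are identified from the first fluorescence read after selenite addition, not from the 8-minute delta. Rat enzyme is preincubated with NADPH and then with compound at ~22 deg C.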

[7] = biological target: Thioredoxin reductase 1, cytoplasmic (Rattus norvegicus) (UniProt O89049); experiment: qHTS Assay for Inhibitors of Mammalian Selenoprotein Thioredoxin Reductase 1 (TrxR1) (AID 488773); conditions: Potency: inhibition;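 also: drop in NADPH fluorescence over an 8 min run after selenite addition; series mostly up to about 57 µM; nearly all actives have a fitted effect of over 40% in size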
In short: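 Inhibition is scored from the loss of NADPH fluorescence between first and last reads of an 8-min kinetic run. Selenite (400 uM) was the substrate, added after 15 min compound preincubation at room temperature.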

[8] = biological target: Flap endonuclease 1 (Homo sapiens) (UniProt P39748); experiment: qHTS Validation Assay for the Inhibitors of Human Flap endonuclease 1 (FEN1) (AID 488816)
Chain of Flap endonuclease 1 (Homo sapiens) (P39748 whole entry, looked up): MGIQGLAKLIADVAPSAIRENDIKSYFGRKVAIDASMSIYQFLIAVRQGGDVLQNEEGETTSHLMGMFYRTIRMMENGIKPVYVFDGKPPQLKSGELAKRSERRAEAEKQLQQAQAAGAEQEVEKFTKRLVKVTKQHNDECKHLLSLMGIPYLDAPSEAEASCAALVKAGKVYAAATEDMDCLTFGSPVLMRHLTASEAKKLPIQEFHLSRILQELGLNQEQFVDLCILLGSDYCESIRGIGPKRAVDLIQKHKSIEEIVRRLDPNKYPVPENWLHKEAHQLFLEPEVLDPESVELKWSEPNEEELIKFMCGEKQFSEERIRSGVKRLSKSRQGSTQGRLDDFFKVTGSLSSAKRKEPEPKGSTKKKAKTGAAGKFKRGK
In short: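 qHTS format: compounds and 10 nM FEN1 incubated 15 min at room temperature before adding 50 nM substrate. Cleavage followed by reads at 0 and 15 min; normalized data fitted to a four-parameter Hill curve.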

[9] = biological target: Chromobox protein homolog 1 (Homo sapiens) (UniProt P83916); experiment: qHTS Validation Assay for Inhibitors of HP1-beta Chromodomain Interactions with Methylated Histone Tails (AID 488953);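 also: loss of AlphaScreen luminescence from HP1-beta binding biotinylated H3K9me3 peptide; series mostly up to about 110 µM; nearly all actives have a fitted effect of over 50% in size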
Chain of Chromobox protein homolog 1 (Homo sapiens) (P83916 whole entry, looked up): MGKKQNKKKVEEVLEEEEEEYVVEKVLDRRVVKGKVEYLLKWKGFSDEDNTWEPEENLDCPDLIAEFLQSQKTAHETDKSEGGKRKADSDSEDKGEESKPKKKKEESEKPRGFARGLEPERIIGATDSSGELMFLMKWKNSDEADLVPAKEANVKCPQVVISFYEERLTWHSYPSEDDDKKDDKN
In short: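 AlphaScreen proximity readout: streptavidin donor and Ni-chelate acceptor beads, 10 ug/mL final, 30 min dark, RT. Complex of 50 nM HP1-beta and 50 nM b-H3(1-18)K9me3 formed 30 min, then compound-treated 30 min; PBS pH 7.4/0.01% Tween-20.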

[10] = biological target: Methanococcus maripaludis chaperonin (MmCpn) (UniProt Q6LX38); experiment: High-Throughput Screening for Modulators of Cytosolic Chaperonin Activity: MmCpn Primary Screen (AID 488978);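 also: 50 nM MmCpn enzyme hydrolysing 30 µM ATP at 37 °C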
In short: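 Steps: chaperonin 50 nM final; add compound, 5 min RT; start with ATP, 30 uM final; hold 10 min at 37C; add ADP Transcreener HTRF reagent, 5 min; read ex 320, em 590 and 665 nm.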

[11] = biological target: D(1A) dopamine receptor (Homo sapiens) (UniProt P21728); experiment: HTS Assay for Allosteric Agonists of the Human D1 Dopamine Receptor: Primary Screen for Agonists (AID 488981)
Chain of D(1A) dopamine receptor (Homo sapiens) (P21728 whole entry, looked up): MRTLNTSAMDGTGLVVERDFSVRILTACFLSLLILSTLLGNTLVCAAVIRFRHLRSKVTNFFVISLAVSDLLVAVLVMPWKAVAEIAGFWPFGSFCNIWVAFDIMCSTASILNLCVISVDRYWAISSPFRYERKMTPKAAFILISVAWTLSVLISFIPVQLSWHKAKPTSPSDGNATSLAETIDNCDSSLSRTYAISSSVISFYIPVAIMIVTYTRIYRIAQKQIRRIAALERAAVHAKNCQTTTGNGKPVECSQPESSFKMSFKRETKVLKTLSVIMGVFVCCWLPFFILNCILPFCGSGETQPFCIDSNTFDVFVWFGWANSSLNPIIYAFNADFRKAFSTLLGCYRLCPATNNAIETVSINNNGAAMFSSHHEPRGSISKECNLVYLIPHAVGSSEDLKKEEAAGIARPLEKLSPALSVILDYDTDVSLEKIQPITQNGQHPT
In short: (§1)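 Calcium flux in an inducible, force-coupled HEK293 Trex D1 line (overnight at 30 C): agonist mode is the 180 s kinetic read after compound; potentiator mode is the following 180 s read after dopamine at EC20.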

[12] = biological target: D(1A) dopamine receptor (Homo sapiens) (UniProt P21728); experiment: HTS Assay for Allosteric Agonists of the Human D1 Dopamine Receptor: Primary Screen for Potentiators (AID 488982)
In short: as §1

[13] = biological target: D(1A) dopamine receptor (Homo sapiens) (UniProt P21728); experiment: HTS Assay for Allosteric Agonists of the Human D1 Dopamine Receptor: Primary Screen for Antagonists (AID 488983);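 also: calcium flux response to an EC80 dopamine challenge measured with no-wash dye; nearly all actives have a fitted effect of over 65% in size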
In short: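 Calcium flux readout, no-wash dye, inducible HEK293 T-REx D1 line (force-coupled). Compound added after 10 s baseline, 180 s kinetic read; then dopamine at EC80, further 180 s read.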

[14] = Quantitative high throughput screen for delayed death inhibitors of the malarial parasite plastid, 48 hour incubation (AID 488752); also: nearly all actives have a fitted effect of over 65% in size; also: potency is read from the fitted curve at half-maximal effect
In short: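 Luciferase-expressing P. falciparum in RBCs, 2% Hct, 0.1% parasitemia final; RPMI 1640 + 0.5% Albumax; 48 h, 37 C, 5% CO2; luminescence readout, signal drop = growth inhibition.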

[15] = biological target: M-phase phosphoprotein 8 (Homo sapiens) (UniProt Q99549); experiment: qHTS Validation Assay for Inhibitors for MPP8 Chromodomain Interactions with Methylated Histone Tails (AID 488949);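 also: 50 nM MPP8 with 50 nM peptide preformed then compounds added for 30 min; AlphaScreen signal from MPP8 chromodomain bound to biotinylated H3K9me3 peptide; top concentration of the series differs between compounds; nearly all actives have a fitted effect of over 55% in size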
Chain of M-phase phosphoprotein 8 (Homo sapiens) (Q99549 whole entry, looked up): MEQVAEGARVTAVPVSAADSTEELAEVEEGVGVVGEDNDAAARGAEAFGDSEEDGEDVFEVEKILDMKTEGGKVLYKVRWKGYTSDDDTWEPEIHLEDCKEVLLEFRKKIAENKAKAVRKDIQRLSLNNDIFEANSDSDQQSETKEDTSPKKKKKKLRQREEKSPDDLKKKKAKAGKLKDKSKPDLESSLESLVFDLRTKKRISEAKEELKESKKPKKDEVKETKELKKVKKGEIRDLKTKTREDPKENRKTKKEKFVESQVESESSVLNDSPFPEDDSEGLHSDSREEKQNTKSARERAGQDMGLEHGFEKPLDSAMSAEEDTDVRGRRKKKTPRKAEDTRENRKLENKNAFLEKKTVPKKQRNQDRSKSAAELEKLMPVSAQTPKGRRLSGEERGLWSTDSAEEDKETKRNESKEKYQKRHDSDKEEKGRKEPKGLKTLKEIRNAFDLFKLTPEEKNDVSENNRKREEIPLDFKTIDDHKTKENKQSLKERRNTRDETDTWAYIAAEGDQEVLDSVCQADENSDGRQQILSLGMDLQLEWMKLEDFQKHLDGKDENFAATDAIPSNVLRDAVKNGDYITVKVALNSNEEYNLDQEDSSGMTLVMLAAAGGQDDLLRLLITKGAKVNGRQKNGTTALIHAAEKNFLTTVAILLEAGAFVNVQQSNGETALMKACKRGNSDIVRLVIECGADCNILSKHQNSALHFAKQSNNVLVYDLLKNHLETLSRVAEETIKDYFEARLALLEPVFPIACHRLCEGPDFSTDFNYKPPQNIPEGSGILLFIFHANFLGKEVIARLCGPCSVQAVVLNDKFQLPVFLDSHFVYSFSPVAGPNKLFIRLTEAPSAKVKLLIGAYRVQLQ
In short: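 50 nM MPP8 + 50 nM b-H3K9me3 peptide, PBS pH 7.4/0.01% Tween-20, 30 min RT; + cpd 30 min RT; + AlphaScreen donor/Ni-chelate acceptor beads 10 ug/mL final, 30 min dark; luminescence read.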

[16] = biological target: Transient receptor potential cation channel subfamily V member 1 (Homo sapiens) (UniProt Q8NER1); experiment: HTS Assay for Compounds that Act as Enhancers of the Vanilloid Receptor 1 (AID 488979)
In short: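 Calcium influx kinetics via Fluo-8 (480/520 nm) in TRPV1-expressing cells, 2000/well cultured overnight at 35.5C. Compound-alone read 3 min (agonist phase), followed by EC20 capsaicin challenge for 2 min (enhancer phase).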

[17] = biological target: ATP-dependent 6-phosphofructokinase (Trypanosoma brucei brucei) (UniProt O15648); experiment: qHTS Validation Assay to Find Inhibitors of T. brucei phosphofructokinase (AID 485368)
In short: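 PFK-generated ADP was measured after 45 min at room temperature using ADP-Glo. The reaction contained 0.5 mM F6P and 0.1 mM ATP.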

[18] = biological target: Thyrotropin receptor (Homo sapiens) (UniProt P16473); experiment: qHTS Assay for Antagonists of the Thyroid Stimulating Hormone Receptor (AID 488980); also: series mostly up to about 58 µM
Chain of Thyrotropin receptor (Homo sapiens) (P16473 whole entry, looked up): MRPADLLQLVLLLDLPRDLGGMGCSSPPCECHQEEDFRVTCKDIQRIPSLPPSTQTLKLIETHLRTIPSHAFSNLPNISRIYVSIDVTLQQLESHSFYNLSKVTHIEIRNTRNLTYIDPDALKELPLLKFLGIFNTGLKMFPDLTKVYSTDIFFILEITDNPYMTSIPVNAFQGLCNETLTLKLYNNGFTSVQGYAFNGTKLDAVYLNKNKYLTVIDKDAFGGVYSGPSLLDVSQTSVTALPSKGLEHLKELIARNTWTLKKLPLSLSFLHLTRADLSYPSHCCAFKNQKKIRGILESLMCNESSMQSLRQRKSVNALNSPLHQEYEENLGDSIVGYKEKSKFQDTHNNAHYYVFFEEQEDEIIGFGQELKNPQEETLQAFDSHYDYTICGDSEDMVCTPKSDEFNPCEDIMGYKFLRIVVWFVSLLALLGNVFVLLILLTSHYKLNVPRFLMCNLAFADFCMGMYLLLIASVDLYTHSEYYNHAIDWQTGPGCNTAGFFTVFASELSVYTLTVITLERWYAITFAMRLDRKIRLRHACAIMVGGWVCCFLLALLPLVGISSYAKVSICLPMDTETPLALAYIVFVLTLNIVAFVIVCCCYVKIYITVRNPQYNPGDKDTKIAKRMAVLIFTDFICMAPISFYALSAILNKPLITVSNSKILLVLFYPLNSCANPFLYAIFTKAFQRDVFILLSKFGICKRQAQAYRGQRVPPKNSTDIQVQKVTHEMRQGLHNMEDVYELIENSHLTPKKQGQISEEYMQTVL
In short: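 Readout is cAMP by HTRF competition between cellular cAMP and cAMP-d2 for a cryptate-labelled antibody. Antagonism was assessed in TSHR-transfected HEK293 cells stimulated with 4 nM TSH (EC80, final) in the presence of RO 20-1724.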

Measured: Potency

O=C(c1ccc(Cl)cc1)N1CCN(c2ccc([N+](=O)[O-])c3ncccc23)CC1
not listed: [14] | [15] | [16] | [17] | [18]
inactive: all other assays above

C[N+]1(C)C2CC(OC(=O)[C@H](CO)c3ccccc3)CC1C1OC12 (stereo partly specified)
inactive: [1] | [2] | [3] | [4] | [5] | [6] | [7] | [10] | [12] | [13]

CCCN(CC1CC1)c1nc(C)nc(Nc2c(Cl)cc(Cl)cc2Cl)c1Cl
active: [14] 2620 nM
not listed: [13] | [17] | [18]
inactive: all other assays above

CC(C)CC(NP(=O)(O)O[C@@H]1O[C@@H](C)[C@H](O)[C@@H](O)[C@H]1O)C(=O)NC(Cc1c[nH]c2ccccc12)C(=O)O (stereo partly specified)
not listed: [8] | [12] | [14] | [15] | [16] | [17] | [18]
inactive: all other assays above

CC(C)NC[C@@H](O)c1ccc(O)c(O)c1
inactive: [1] | [2] | [3] | [4] | [6] | [15] | [10] | [11] | [12] | [13]

Cc1nc2sccn2c(=O)c1CCN1CCC(=C(c2ccccc2)c2ccc(F)cc2)CC1
not listed: [9] | [11] | [13] | [14] | [16] | [17] | [18]
inactive: all other assays above

O=C(Nc1ccccc1)c1cc([N+](=O)[O-])ccc1Cl
not listed: [4] | [13] | [14]
inactive: all other assays above

CC1OC1P(=O)(O)O (stereo unspecified)
not listed: [9] | [13] | [14] | [15] | [16] | [17] | [18]
inactive: all other assays above

C=CC(C)=C[C@@]1(C)SC(=O)C(C)=C1O
not listed: [9] | [13] | [14] | [16] | [17] | [18]
inactive: all other assays above

CCCCCC(O)c1cccc(OCc2ccc3ccccc3n2)c1 (stereo unspecified)
not listed: [4] | [11] | [17]
inactive: all other assays above

COc1cc(OC)c(/C=C2/C(=O)Nc3ccccc32)c(OC)c1
not listed: [4] | [9] | [12] | [15] | [17]
inactive: all other assays above

Brc1c(Br)c(Br)c2n[nH]nc2c1Br
not listed: [4] | [8] | [9] | [12] | [15] | [17] | [18]
inactive: all other assays above

CSc1nc(N)c2ncn([C@@H]3O[C@H](COP(=O)(O)OP(=O)(O)OP(=O)(O)O)[C@@H](O)[C@H]3O)c2n1
inactive: [1] | [2] | [3] | [5] | [6] | [7] | [8] | [15] | [9] | [10]

CCCCCCCCc1ccc(-c2ccc(C(=O)O)cc2)cc1
not listed: [4] | [14] | [16] | [18]
inactive: all other assays above
